Our source for the growth inhibition values is PubChem BioAssay (NCI).

Structures are written as SMILES. This is part of a sample that, as a whole, favours compounds with a hit. Of some 79,000 tested, about 15% had one in any assay. A number with no mark means an inactive call. Activity calls are given as the source filed them. No stated cut-off is given here; in the data, active means growth inhibition above about 70%; inactive means the rest.

The experiment can be described thus: NCI Yeast Anticancer Drug Screen. Data for the rad50EPP+ strain (AID 151).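 Further: 0% = growth of vehicle-treated control cultures.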 The settings on record: S. cerevisiae rad50 mutant strain, stronger effect = higher value. Here is the method: Growth inhibition of yeast strains with defined genetic alterations is measured as a screen for potential anti-cancer activity. Selected strains with alterations in DNA damage repair or cell cycle control were exposed to compounds and growth inhibition was measured relative to vehicle treated controls. The strain used in this assay is rad50EPP+

`O=C1Nc2ccc(Cl)c(I)c2C1=O`: the growth inhibition by setting is: (at 1.2 µM) 28%; (at 3.7 µM) 35%; (at 11.0 µM) 44%; (at 33.0 µM) 65%; (at 100.0 µM) 79% (active).
`CC[C@@]1(O)C(=O)OCc2c1cc1n(c2=O)Cc2cc3c(CN(C)C)c(O)ccc3nc2-1`: the growth inhibition is 30% (at 1.2 µM); 29% (at 3.7 µM); 22% (at 11.0 µM); 23% (at 33.0 µM); 30% (at 100.0 µM).
For the compound `COC(=O)C1=C(C)NC(C)=C(C(=O)OCCCN2CCC(c3ccccc3)(c3ccccc3)CC2)C1c1cccc([N+](=O)[O-])c1` (stereo not given), the growth inhibition reads like this: (at 1.2 µM) 66%; (at 3.7 µM) 86% (active); (at 11.0 µM) 88% (active); (at 33.0 µM) 92% (active); (at 100.0 µM) 82% (active).
As for `BrCc1cccc2ccc3cccc(CBr)c3c12`, the growth inhibition by setting is: (at 1.2 µM) -4%; (at 3.7 µM) 0%; (at 11.0 µM) 12%; (at 33.0 µM) 18%; (at 100.0 µM) 24%.
For `OCC1OC(OCC(O)C(O)C(O)C(/C=N/Nc2ccccc2)=N/Nc2ccccc2)C(O)C(O)C1O` (stereo not given) the same measures were 9%, 30%, 38%, 40% and 37%.
As for `COc1cc(C2c3cc4c(cc3OC(Nc3ccccc3)C2C)OCO4)cc(OC)c1O` (stereo not given), the growth inhibition (at 1.2 µM) was -1%; the growth inhibition (at 3.7 µM) was -3%; the growth inhibition (at 11.0 µM) is 1%; the growth inhibition (at 33.0 µM) was 1%; the growth inhibition (at 100.0 µM) was 0%.
On to `O=C(CCCN1CCC(O)(c2ccc(Cl)cc2)CC1)c1ccc(F)cc1`, for which the growth inhibition reads like this: (at 1.2 µM) -3%; (at 3.7 µM) -4%; (at 11.0 µM) -6%; (at 33.0 µM) -6%; (at 100.0 µM) 0%.
Take `CC(=O)SCCC[Si](C)(C)CCCSC(C)=O`: the growth inhibition was -3% (at 1.2 µM); 2% (at 3.7 µM); 12% (at 11.0 µM); 11% (at 33.0 µM); 20% (at 100.0 µM).
